Most compounds without a hit are left out; they make up all but 3.4% or so of the library.
RE007 growth inh: less growth of the S. pombe RE007 Vpr strain. S. pombe RE007 Vpr strain, BacTiter-Glo ATP luminescence, 24 h. Potency, µM (titrated, usually from 92.2 µM), usual class: inhibitors. 360,000 compounds, 0.21% hits; active = well fitted falling curve with a large enough effect; inconclusive = small, poorly fitted or top-dose-only effect; inactive = no such curve, though single readings can be large or run the other way; also: nearly all actives have a fitted effect of over 50% in size
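Fission yeast RE007 carrying one integrated HIV-1 vpr copy, seeded at OD 0.01 in PMG+AL medium with 23 nL pinned compound. Grown 24 h at 30 degrees; viability read by BacTiter-Glo luminescence after 5 min.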
Sm TGR block: S. mansoni TGR enzyme inhibition | purified TGR, DTNB reduction, TNB absorbance 405 nm | Potency, µM (series often up to 114 µM), usual class: inhibitors | 360,000 compounds, 3% hits | AID 485364; also: nearly all actives have a fitted effect of over 60% in size
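TGR 20 nM + NADPH 100 uM (dispensed conc.), cpd preinc 15 min RT; start with NADPH (500 uM addition) then DTNB (15 mM addition). Kinetic TNB absorbance, 405 nm filter. Four-parameter Hill fit across titration.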
AmpC inh no detg: inhibitors of E. coli AmpC beta-lactamase without detergent. AmpC nitrocefin hydrolysis, absorbance 480 nm, 0.0001% Triton. 330,000 compounds, 0.52% hits. P00811. Potency, µM (titrated, usually from 57.1 µM), most hits filed as inhibitors; also: nearly all actives have a fitted effect of over 20% in size
Target sequence (P00811 whole entry, looked up): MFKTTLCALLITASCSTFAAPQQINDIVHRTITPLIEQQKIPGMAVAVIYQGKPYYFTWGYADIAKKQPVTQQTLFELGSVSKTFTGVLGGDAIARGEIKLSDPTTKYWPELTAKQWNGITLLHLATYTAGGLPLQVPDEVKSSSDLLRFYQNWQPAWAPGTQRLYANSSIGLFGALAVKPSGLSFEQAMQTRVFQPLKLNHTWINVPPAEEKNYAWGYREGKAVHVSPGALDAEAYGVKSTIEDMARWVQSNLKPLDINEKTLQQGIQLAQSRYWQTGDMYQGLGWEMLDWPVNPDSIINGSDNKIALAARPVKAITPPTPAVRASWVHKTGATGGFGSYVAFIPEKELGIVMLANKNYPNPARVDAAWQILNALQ
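AmpC (5.3 nM in the dispensed reagent) in 20 mM phosphate pH 7.0 with 0.01% (detergent screen) or 0.0001% Triton X-100 was preincubated with compounds for 15 min at room temperature. Nitrocefin was then added from an 800 uM solution, and hydrolysis was followed at 480 nm.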
AmpC inh detg: AmpC beta-lactamase inhibition with detergent present | P00811 | AmpC hydrolysis of nitrocefin, absorbance 480 nm, 0.01% Triton | Potency, µM (series often up to 114 µM), most hits filed as inhibitors | 370,000 compounds, 0.041% hits | AID 485294; also: nearly all actives have a fitted effect of over 25% in size
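20 mM phosphate pH 7.0 + 0.01% (detergent screen) or 0.0001% Triton X-100; 5.3 nM AmpC reagent; cpd preinc 15 min RT; nitrocefin (800 uM stock) to start; A480 q20 s × 4 min; Activity was normalised to no-enzyme and no-compound control wells.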
Giardia FBPA inh: Giardia lamblia aldolase inhibition. A8B2U2. purified Giardia FBPA. Potency, µM (doses to about 59.6 µM), usual class: inhibitors. 290,000 compounds, 0.71% hits; also: nearly all actives have a fitted effect of over 55% in size
Target sequence (A8B2U2 whole entry, looked up): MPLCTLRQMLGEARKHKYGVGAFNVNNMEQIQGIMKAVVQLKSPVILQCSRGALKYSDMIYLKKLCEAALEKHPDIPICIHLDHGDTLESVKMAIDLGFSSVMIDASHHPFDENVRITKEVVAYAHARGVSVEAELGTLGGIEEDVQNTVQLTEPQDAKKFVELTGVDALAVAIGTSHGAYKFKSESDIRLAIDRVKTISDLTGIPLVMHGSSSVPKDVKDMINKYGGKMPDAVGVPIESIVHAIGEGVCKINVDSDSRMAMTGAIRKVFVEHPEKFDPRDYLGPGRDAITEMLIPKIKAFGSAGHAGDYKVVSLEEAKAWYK
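40 nM FBPA preincubated 10 min at RT with compound (up to 57.5 uM final), then substrate plus GAPDH/TPI/NAD/arsenate coupling and diaphorase/resazurin added. Fluorescence read after 20 min at RT, 525/598 nm.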
A number is an active result; [ ] = dose if it differs, or a comment. Unless noted, calls follow the shape of the dose curve; as a rule, active = well fitted curve in the direction sought with a large enough effect; inconclusive = small, poorly fitted or top-dose-only effect, or another doubt; inactive = no such curve, though single readings can be large; an effect the other way counts as inactive or inconclusive.

c1ccc(CSc2nnc3c(n2)OC(c2ccco2)Nc2ccccc2-3)cc1 (centres undefined) was read as RE007 growth inh inconclusive, Sm TGR block 11µM, AmpC inh no detg inactive, AmpC inh detg inactive and Giardia FBPA inh inactive.
`COc1cc(NC(=O)c2nn(C)c3c2COc2ccccc2-3)cc(OC)c1OC` gave Sm TGR block 32µM and AmpC inh detg inactive.
For CCc1[nH]c(=S)c(C#N)c(-c2ccccc2)c1C(=O)OC the results were RE007 growth inh inactive, Sm TGR block inactive, AmpC inh no detg 16µM, AmpC inh detg inactive and Giardia FBPA inh inconclusive.
Screening CCc1cc2c(=O)n(Cc3ccco3)c(SCC(=O)NC3CCS(=O)(=O)C3)nc2s1 (centres undefined) returned RE007 growth inh inactive, Sm TGR block 16µM, AmpC inh no detg inactive, AmpC inh detg inactive and Giardia FBPA inh inactive.
For O=C(COc1ccccc1)N(Cc1cccs1)C1CCS(=O)(=O)C1 (centres undefined) the results were RE007 growth inh inactive, Sm TGR block inactive, AmpC inh no detg inactive, AmpC inh detg inactive and Giardia FBPA inh inactive.
COC(=O)c1ccccc1NC(=O)Cn1c(CCC(=O)O)ccc1-c1ccc(C)cc1 was read as Sm TGR block inactive and AmpC inh detg inactive.
Cn1nc(C(C)(C)C)cc1C(=O)O was read as RE007 growth inh inactive, Sm TGR block inactive, AmpC inh no detg inactive, AmpC inh detg inactive and Giardia FBPA inh inactive.
Screening O=C(CN1C(=O)COc2ccc(S(=O)(=O)NC3CCCC3)cc21)Nc1ccc(F)c(Cl)c1 returned Sm TGR block inactive and AmpC inh detg inactive.
N#CC(=C1CCCC1)c1nc(-c2ccccc2O)cs1 was read as RE007 growth inh inactive, Sm TGR block 25µM, AmpC inh no detg inconclusive, AmpC inh detg inactive and Giardia FBPA inh inactive.
Screening CCOC(=O)N1CCN(Cc2nc3cc(NC(=O)c4ccco4)ccc3n2C)CC1 returned RE007 growth inh inactive, Sm TGR block 50µM, AmpC inh no detg inactive and AmpC inh detg inactive.
O=C(Cn1ccc2cc(S(=O)(=O)N3CCCCC3)ccc21)NCc1ccccc1F was read as RE007 growth inh inactive, Sm TGR block inactive, AmpC inh no detg 20µM and AmpC inh detg inactive.
For Cn1c(C(O)C(O)c2ccccc2)nc2ccccc21 (centres undefined) the results were RE007 growth inh inactive, Sm TGR block inactive, AmpC inh no detg inactive, AmpC inh detg inactive and Giardia FBPA inh inactive.
Cc1cc(F)cc(-c2cc(C(=O)NCC3CCCCC3)[nH]n2)c1 was read as RE007 growth inh inactive.
`Cc1cc(C)c(C#N)c(OCC(=O)c2ccccc2)n1` gave RE007 growth inh inactive, Sm TGR block inactive, AmpC inh no detg inactive, AmpC inh detg inactive and Giardia FBPA inh inactive.
`COc1ccc(NC(=S)N2CCc3ccccc3C2)cc1OC` gave RE007 growth inh inactive, Sm TGR block inactive, AmpC inh no detg inactive, AmpC inh detg inactive and Giardia FBPA inh inactive.
O=C(Nc1ccc(F)cc1)c1cc2cc(Cl)ccc2[nH]1 was read as Sm TGR block inactive, AmpC inh no detg inactive, AmpC inh detg inactive and Giardia FBPA inh inactive.
For O=C(CSc1nc2ccc([N+](=O)[O-])cc2[nH]1)NC1CCCCCC1 the results were RE007 growth inh inactive, Sm TGR block inactive, AmpC inh no detg inactive, AmpC inh detg inactive and Giardia FBPA inh inactive.
COc1nccnc1NS(=O)(=O)c1ccc(NC(=S)NC(=O)c2ccc(F)cc2)cc1 was read as RE007 growth inh inactive, Sm TGR block 45µM, AmpC inh no detg inactive, AmpC inh detg inactive and Giardia FBPA inh inactive.
Screening COc1ccc(N2CCN(C(=O)CS(=O)(=O)c3cccc4nsnc34)CC2)cc1 returned Sm TGR block 50.1µM and AmpC inh detg inactive.
`CCOc1cc(/C=N/n2c(C)nc3sc(C)c(C)c3c2=O)ccc1O` gave RE007 growth inh inactive, Sm TGR block inactive, AmpC inh no detg inactive, AmpC inh detg inactive and Giardia FBPA inh inactive.
Cc1ccc(CNC(=O)Nc2ccc(OC(F)(F)F)cc2)n1C was read as RE007 growth inh inactive, Sm TGR block inconclusive, AmpC inh no detg inactive, AmpC inh detg inactive and Giardia FBPA inh inactive.
For COc1cccc(NC(=O)c2ccc(-c3ccccc3[N+](=O)[O-])o2)c1 the results were RE007 growth inh inactive, Sm TGR block inactive, AmpC inh no detg inconclusive, AmpC inh detg inactive and Giardia FBPA inh inactive.
`CC(=O)Nc1cc(-c2ccc(S(C)(=O)=O)cc2)cn2c(-c3ccc(F)c(Cl)c3)cnc12` gave RE007 growth inh inactive[18.4 µM].
`COc1ccc2c(c1OC)C(=O)OC2Nc1nc(-c2cc3cc(Br)ccc3oc2=O)cs1` (centres undefined) gave RE007 growth inh inconclusive, Sm TGR block inactive, AmpC inh no detg 32µM, AmpC inh detg inactive and Giardia FBPA inh inactive.
For O=C(CSc1ccc(-c2ccc(F)cc2)nn1)N1CCCc2ccccc21 the results were RE007 growth inh inactive, Sm TGR block inactive, AmpC inh no detg inactive, AmpC inh detg inconclusive and Giardia FBPA inh inactive.
CC(C)(C)NC(=O)COc1ccc(-c2ccccc2)cc1 was read as RE007 growth inh inactive, Sm TGR block inactive, AmpC inh no detg inactive, AmpC inh detg inactive and Giardia FBPA inh inactive.
For Cc1[nH]c2ccccc2c1C(=O)CCl the results were RE007 growth inh inactive, Sm TGR block 2µM, AmpC inh no detg inactive, AmpC inh detg inactive and Giardia FBPA inh inactive.
`O=C(Nc1cccc(Cl)c1)OCC#CCCl` gave Giardia FBPA inh 7.1µM.
`CC(=O)Nc1ccc2sn(-c3ccccc3)c(=O)c2c1` gave RE007 growth inh inactive.
CCCn1nc2cc(C(=O)NC3CCc4ccccc43)ccc2c1OCC (centres undefined) was read as RE007 growth inh inactive, Sm TGR block inactive, AmpC inh no detg 0.28µM, AmpC inh detg inactive and Giardia FBPA inh inactive.
CC1=CCC2C(=O)N(c3ccccc3OC(=O)c3ccccc3F)C(=O)C2C1 (centres undefined) was read as RE007 growth inh inactive, Sm TGR block inactive, AmpC inh no detg 10µM, AmpC inh detg inactive and Giardia FBPA inh inactive.
For Cc1cc(-c2ccco2)n(-c2ccccc2)n1 the results were RE007 growth inh inactive, Sm TGR block 3.98µM, AmpC inh no detg inactive, AmpC inh detg inconclusive and Giardia FBPA inh inconclusive.
O=S(=O)(CC(c1ccccc1)N1CCCCC1)c1ccc(Cl)cc1 (centres undefined) was read as RE007 growth inh inactive, Sm TGR block inactive, AmpC inh no detg inactive, AmpC inh detg inactive and Giardia FBPA inh inactive.

Bioassay records: PubChem BioAssay, National Center for Advancing Translational Sciences (NCATS)
